From article PMC5540273 (PLoS ONE, 2017)

Tests used:
Conditions in all cases: concentration: 1 μM, replicates: in singlicate; n = 1
PAK4 = tested on: PAK4
PAK6 = tested on: PAK6
PAK7 = tested on: PAK7
PCTK1 = tested on: T1, PCTK1
T1 construct: gene CDK16

PCTK2 = tested on: T2, PCTK2
T2 construct: gene CDK17

PCTK3 = tested on: T3, PCTK3
T3 construct: gene CDK18

PDGFRA = tested on: PDGFRA
PDGFRB = tested on: PDGFRB
PDPK1 = tested on: PDPK1
PFTAIRE2 = tested on: PFTAIRE2
PFTK1 = tested on: T4, PFTK1
T4 construct: gene CDK14

PHKG1 = tested on: PHKG1
PHKG2 = tested on: PHKG2
PIK3C2B = tested on: PIK3C2B
PIK3C2G = tested on: PIK3C2G
PIK3CA = tested on: PIK3CA
PIK3CB = tested on: PIK3CB
PIK3CD = tested on: PIK3CD
PIK3CG = tested on: PIK3CG
PIK4CB = tested on: T5, PIK4CB
T5 construct: gene PI4KB
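Also: KINOMEscan kinase panel screen.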

Compound	%Inh (PAK4)	%Inh (PAK6)	%Inh (PAK7)	%Inh (PCTK1)	%Inh (PCTK2)	%Inh (PCTK3)	%Inh (PDGFRA)	%Inh (PDGFRB)	%Inh (PDPK1)	%Inh (PFTAIRE2)	%Inh (PFTK1)	%Inh (PHKG1)	%Inh (PHKG2)	%Inh (PIK3C2B)	%Inh (PIK3C2G)	%Inh (PIK3CA)	%Inh (PIK3CB)	%Inh (PIK3CD)	%Inh (PIK3CG)	%Inh (PIK4CB)
Cc1ccc(C(=O)NCC(N)=O)cc1-n1c(C)cc(OCc2ccc(F)cc2F)c(Br)c1=O	13%	12%	5%	0%	2%	22%	0%	9%	15%	10%	26%	9%	1%	0%	51%	0%	0%	30%	0%	0%
CCCCCc1nc2c(N)ncnc2n1CCCCC [SKF-97255]	6%	0%	0%	0%	0%	0%	0%	73%	0%	0%	2%	9%	0%	0%	0%	14%	0%	0%	15%	1%
CSc1ccc(-c2cc3ncnc(SCC(=O)O)c3s2)cc1	0%	0%	8%	0%	0%	6%	15%	50%	10%	12%	3%	0%	0%	0%	0%	0%	0%	8%	2%	0%
Cc1cccc(-c2nc(Nc3ccc4ncsc4c3)c3ccccc3n2)n1 [GW867588]	8%	0%	8%	0%	0%	0%	33%	0%	0%	0%	0%	0%	0%	0%	10%	0%	0%	30%	0%	28%
O=C(NCCNc1ccnc(Nc2ccc(F)cc2)n1)Nc1ccccc1F [GSK1379880]	0%	0%	0%	0%	16%	14%	0%	70%	7%	21%	13%	0%	0%	0%	62%	0%	0%	21%	0%	13%
COc1ccc(COc2cc(-n3cnc4ccccc43)sc2C(N)=O)cc1 [GSK1024304]	0%	0%	5%	0%	0%	11%	0%	31%	3%	17%	0%	0%	0%	0%	0%	0%	100%	0%	0%	0%
Cc1cn2c(=O)cc(N3CCOCC3)nc2n1Cc1cccc(Cl)c1Cl [GSK2334006]	0%	2%	0%	5%	9%	13%	0%	31%	25%	22%	0%	14%	14%	36%	1%	3%	88%	100%	22%	0%
[2H]C([2H])(c1cccc(C(F)(F)F)c1C)n1ccn2c(=O)nc(N3CCOCC3)cc12 [GSK2336394]	0%	0%	0%	4%	0%	11%	0%	15%	0%	0%	12%	0%	0%	0%	0%	0%	97.5%	38%	0%	0%
Cc1nnc(-c2ccc(C)c(-c3ccc(C(=O)Nc4ccc(NS(C)(=O)=O)cc4)cc3)c2)o1 [GW702865]	0%	0%	6%	0%	7%	12%	9%	36%	0%	3%	14%	2%	0%	0%	0%	0%	0%	10%	0%	0%
CC(C)(C)n1cnc2c(N)ncnc21 [SKF-97359]	21%	0%	6%	0%	0%	0%	0%	0%	0%	8%	0%	14%	24%	0%	0%	0%	0%	0%	0%	25%
COc1ccc(Nc2nccc(N3CCC(NC(=O)Nc4cccc(C(C)=O)c4)C3)n2)cc1 (stereo not drawn) [GSK1379731]	0%	13%	0%	9%	0%	18%	0%	38%	7%	9%	3%	0%	0%	0%	0%	0%	0%	0%	0%	0%
Fc1ccc(-c2nn3c(OCC(F)(F)F)cccc3c2-c2ccncc2)cc1 [GW514784]	0%	0%	16%	0%	15%	0%	0%	21%	0%	7%	3%	0%	0%	0%	0%	0%	0%	30%	0%	0%
